# Hits are enriched below; roughly 7% of the tested compounds scored in any of these assays.
# IL1B secr inh: blocks inflammasome-driven IL-1 beta release; 4.7% of 360,000 active; THP-1 LPS/ATP IL-1B secretion, AlphaLISA, 16 h; active compounds read low; activity change, % at 57.5 µM; in the data active = activity change below about -50%; inconclusive = mostly about -30% to -49%; also: % is scaled to controls: 0 for no effect and ±100 for the full control effect
#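 THP-1 cells pretreated 1 hr with compounds (up to 57.5 uM final), then stimulated with LPS (250 ng/mL final) plus ATP (1.25 mM final); secreted IL-1B measured by AlphaLISA after 16 hr, decreased signal indicating inhibition.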
# Integrin act MD: integrin-mediated muscular dystrophy alleviation activation. alpha7betagal myoblasts, beta-gal FDG fluorescence, 48 h. Potency, µM (doses to about 38.3 µM), without a hit: top-dose activation, actives largely listed as activators. 0.064% of 350,000 active. AID 624291;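 also: potency is read from the fitted curve at half-maximal effect; 100% = response of the positive control SU9516; nearly all actives have a fitted effect of over 60% in size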
#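 alpha7betagal+/- myoblasts (passage 13, 250/well) treated 48 h at 37C with compounds at 1:260 dilution of DMSO stock. Lysed, then beta-galactosidase activity read as FDG fluorescence (ex 480/em 540) after 30 min, with pre-read for autofluorescence.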
# ATXN2 expr inh: ATXN2 expression inhibition. HEK-293 ATXN2-luciferase reporter, luminescence, 24 h. 0.72% of 360,000 active. Potency, µM (series often up to 57 µM), inactives show at the highest dose activity change, negative = inhibition, usual class: inhibitors; also: potency is read from the fitted curve at half-maximal effect; % is scaled to controls: 0 for no effect and ±100 for the full control effect; nearly all actives have a fitted effect of over 55% in size
#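 ATXN2-luciferase reporter cells (luciferase flanked by upstream and downstream ATXN2 gene portions) were treated 24 h at 37 °C with compounds at up to 57 uM. SteadyGlo luminescence gave expression; GF-AFC fluorescence gave viability.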
# D3 ag: D3 dopamine receptor (human) agonism; D3R DiscoveRx beta-arrestin cells, luminescence, 90 min; max activation, %; 0.58% of 410,000 active; AID 652048; in the data active = max activation above about 30%; also: 0% is about no effect
# Target sequence (P35462 whole entry, looked up): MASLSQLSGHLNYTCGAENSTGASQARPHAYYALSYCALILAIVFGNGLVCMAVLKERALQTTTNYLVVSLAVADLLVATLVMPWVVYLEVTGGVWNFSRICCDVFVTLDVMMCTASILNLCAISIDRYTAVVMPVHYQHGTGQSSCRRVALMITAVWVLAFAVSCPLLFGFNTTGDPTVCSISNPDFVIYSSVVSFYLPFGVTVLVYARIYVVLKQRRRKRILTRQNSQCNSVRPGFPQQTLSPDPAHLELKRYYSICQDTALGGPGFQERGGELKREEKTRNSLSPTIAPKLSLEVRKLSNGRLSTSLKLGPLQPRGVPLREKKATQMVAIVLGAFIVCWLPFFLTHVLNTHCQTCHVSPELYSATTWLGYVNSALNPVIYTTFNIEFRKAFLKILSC
#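 Agonist-mode cell screen: cells plated at 1500/well and incubated overnight at 37 °C, then exposed to library compounds for 90 min at 37 °C. Detection reagent was added for 30–60 min at room temperature, and luminescence was read.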
# D3 antag: D3 dopamine receptor (human) antagonism | P35462 | D3R cells, DiscoveRx beta-arrestin luminescence, antagonist mode; active compounds read low | max response, negative = inhibition, % | 2.5% of 360,000 active | AID 652054; in the data active = max response below about -50%; inconclusive = no clear call, values can overlap the other calls; also: % is scaled to controls: 0 for no effect and ±100 for the full control effect
#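 Cells plated overnight at 1500 cells/well, then exposed to library compounds with dopamine controls for 90 minutes at 37 degrees C. DiscoveRx reagent added for 30–60 minutes at room temperature; luminescence read, quantitative HTS format.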
# S2 tox: viability counter-screen for ATXN expression inhibitors; S2 cells (HEK-293 line with an ATXN2-luciferase reporter) viability, CellTiter-Fluor protease fluorescence, 24 h; Potency, µM (titrated, usually from 56.7 µM), actives largely listed as cytotoxic; 0.49% of 400,000 active; also: potency is read from the fitted curve at half-maximal effect; nearly all actives have a fitted effect of over 40% in size
# * = called active by the depositor; i = inactive; ? = inconclusive; · = no result shown; [ ] = dose if it differs, or a comment. Unless noted, calls follow the shape of the dose curve; as a rule, active = well fitted curve in the direction sought with a large enough effect; inconclusive = small, poorly fitted or top-dose-only effect, or another doubt; inactive = no such curve, though single readings can be large; an effect the other way counts as inactive or inconclusive.
SMILES,IL1B secr inh,Integrin act MD,ATXN2 expr inh,D3 ag,D3 antag,S2 tox
COCCC(=O)N1CCCC(CCC(=O)NCc2ccc(F)c(F)c2)C1 (centres undefined),0,?,23%,-10,-21,i
Nc1nc(-c2cc(Cl)cc(Cl)c2OC(F)F)cs1,2,18%,-10%,-14,5,i
COc1ccccc1NC(=O)NC1(C(=O)N2CCCCC2)CCCCC1,-76*,0%,-10%,-14,-18,i
Cn1ccnc1C(=O)c1ccccc1Cl,31,?,-1%,-36,9,i
O=C(/C=C/c1ccccc1F)c1ccoc1,-25,-31%,1%,0,-28,i
Cc1nccn1S(=O)(=O)c1ccc(Br)cc1Br,0,11%,-4%,1,-3,i
Cc1ccc(N2CCN(S(=O)(=O)c3ccc(F)c(C)c3)CC2)c(C)c1,22,0%,-18%,-3,-51*,i
CCOc1cccc(/C=C/c2ccc3cccc(O)c3n2)c1OC,27,-57%,6%,-24,-83*,i
CCc1ccc(S(=O)(=O)N2c3ccc(C)cc3C3CN(C)CCC32)cc1 (centres undefined),-51*,-38%,3%,-20,?,i
Cc1oc2cc3oc(=O)c(CCC(=O)NC4CC4)c(C)c3cc2c1C,-15,-17%,10%,79*,78,i
Cc1cc(C)c2sc(N(CCCN(C)C)C(=O)COc3ccc(Cl)cc3)nc2c1,-102*,-49%,?,-19,-18,?
CCOC(=O)c1[nH]c2ccc(OC)cc2c1C,-12,19%,30%,-2,68,i
COCCCNC(=O)/C(C#N)=C/c1c(N2CCN(c3cccc(Cl)c3)CC2)nc2c(C)cccn2c1=O,-66*,0%,-38%,-20,-17,i
COc1ccccc1/C=C1\SC(=S)N(CCC(=O)NCCc2ccc(O)cc2)C1=O,-82*,0%,-5%,4,-13,i
OCCCn1c(CCNc2nc(-c3ccc(F)cc3)cs2)nc2cc(C(F)(F)F)ccc21,-69*,-43%,?,0,6,?
Cc1cc(C)c(/C=C/c2onc(C)c2S(=O)(=O)N2CCC(C(=O)NCC(C)c3ccccc3)CC2)c(C)c1 (centres undefined),·,·,·,3,·,·
COc1ccc(C2c3ccc4ccccc4c3Oc3ncn(CCO)c(=N)c32)cc1OC (centres undefined),?,-4%,·,2,10,?
CC(=O)c1ccc(NC(=S)NNC(=O)c2ccccc2[N+](=O)[O-])cc1,-6,12%,4%,-2,-17,i
CC(C)Cn1c(N)c(C(=O)CSc2nnnn2C)c(=O)n(C)c1=O,15,5%,3%,0,0,i
CCCCCC(C)n1[nH]c(=O)cc1N (centres undefined),0,13%,-6%,4,-109*,i
CCCOC(=O)c1ccc(Oc2cn[nH]c2-c2ccc(OCC)cc2O)cc1,-75*,-54%,?,2,9,?
COc1ccc(NC(=O)c2c(NC(=O)COc3ccccc3)sc3c2CCC(C(C)(C)C)C3)cc1 (centres undefined),·,·,-5%,-5,·,i
O=C(O)c1ccccc1C(=O)N1CCN(c2ncccn2)CC1,32,12%,0%,-6,-1,i
Cc1ccccc1NC1=C(Cl)C(=O)OC1OC(=O)c1ccccc1C (centres undefined),-83*,-35%,-15%[11.3 µM],-6,-13,i
Cc1ccc(S(=O)(=O)NCCSc2nnnn2-c2ccc(C(N)=O)cc2)cc1,6,-4%,1%,-1,-13,i
SMILES,IL1B secr inh,Integrin act MD,ATXN2 expr inh,D3 ag,D3 antag,S2 tox
Cc1cccc(OCCOC(=O)Nc2ccccc2)c1,-26,14%,13%,3,11,i
CSc1ccc(CNCCCN(C)C)cc1,-54*,-18%,-23%,-10,-1,i
Cc1cccc(C)c1OCc1cc(C(=O)N2CCN(c3ccccn3)CC2)no1,-7,-36%,11%,-2,0,i
COC(=O)c1ccc(COc2ccccc2/C=C(\C#N)C(=O)Nc2c(C)cc(C)cc2C)cc1,-79*,-49%,-17%,-5,-5,?
O=[N+]([O-])c1ccc(S(=O)(=O)Nc2ncccn2)cc1,0,?,1%,-3,-10,i
O=C(NCc1nnc2n1CCN(Cc1ccccc1C(F)(F)F)CC2)c1ccncc1,·,·,·,·,·,i
Cc1ccc(NC(=O)Cc2ncc(C(F)(F)F)cc2Cl)cc1Cl,-2,-23%,2%,4,0,i
O=C(N/N=C/c1ccc(C(F)(F)F)cc1)c1ccc(O)cc1,?,8%,4%,-4,7,i
OC(CN1CCCCC1)Cn1c2ccccc2c2cc(Br)ccc21 (centres undefined),-75*,-61%,?,-8,0,?
COc1ccc2nc(N3CCCC(C(=O)NCCCN4C(C)CCCC4C)C3)sc2c1 (centres undefined),-70*,0%,0%,11,-11,i
Cc1nc([N+](=O)[O-])c(Br)n1CC(=O)c1ccc(F)cc1,-97*,-23%,-13%,-1,?,i
Cc1ccc2[nH]c(=O)c(CN(Cc3ccccc3)C(=S)NCCCN(C)C)cc2c1,-87*,1%,-9%,-15,-4,i
C=C1CC2C3CC[C@@]4(OCOC45COCO5)[C@@]3(C)C(O)CC2[C@@]2(C)CCC(=O)C=C12 (some centres undefined),-101*,-42%,-13%,-4,11,i
COc1ccc2nc(Nc3sc4c(c3C(N)=O)CCCC4)sc2c1,-100*,-4%,54%,-3,-21,i
Cc1ccc(N(CC(=O)NCc2cccs2)S(=O)(=O)c2cccs2)cc1,-2,20%,3%,3,0,?
CCn1c(C)c(C(C)=O)c(N2CCN(C(c3ccccc3)c3ccccc3)CC2)nc1=S,-185*,20%,?,2,14,?
Cc1[nH]ccc(=O)c1OCc1ccccc1,14,12%,-4%,-3,7,i
CN1CCN(c2ncnc3sc(-c4ccccc4)cc23)CC1,-60*,?,?,-10,?,i
S=C1NC[C@H](Cc2ccccc2)N1CC1CCN(CCCC2CCCC2)CC1,-67*,-3%,-16%,-43,-81*,?
CCN1CCN(C(=O)c2ccc(CSc3ccc(C)cc3)cc2)CC1,-54*,-31%,-20%,-30,-53*,i
OCCC#Cc1ccc(CN2CCN(CCc3ccccc3)C(CCO)C2)cc1 (centres undefined),7,32%,-7%,-12,-17,i
Cc1ccc2c(c1)[C@@H]1CN(C)CC[C@@H]1N2S(=O)(=O)c1ccc(F)cc1,-10,-7%,-18%,-21,-63*,i
CC(=O)NCC1CCCN(Cc2cn(-c3ccccc3F)nc2-c2cc(C)sc2C)C1 (centres undefined),-56*,-26%,2%,-19,-24,?
Clc1ccc(Cn2ccc(-c3ccc4c(c3)OCO4)n2)cc1Cl,-7,8%[7.66 µM],-8%,2,-21,i
S=c1[nH]nc(-c2ccco2)n1Cc1ccccc1,37,26%,-7%,-2,-81*,i

# Screens as filed in PubChem BioAssay.
